Test results published in PubChem BioAssay (NCATS).
Results filed as inconclusive are left out. A call without a number means that no potency is given here. Calls of active or inactive are those of the source. The call rests on the fitted dose curve; in most records, active means well fitted inhibition curve with a large enough effect; inconclusive means small, poorly fitted or top-dose-only effect; inactive means flat fitted curve, though single readings scatter.

Target: Dual specificity protein kinase CLK4 (Homo sapiens) (UniProt Q9HAZ1)
Sequence (Q9HAZ1 whole entry, looked up): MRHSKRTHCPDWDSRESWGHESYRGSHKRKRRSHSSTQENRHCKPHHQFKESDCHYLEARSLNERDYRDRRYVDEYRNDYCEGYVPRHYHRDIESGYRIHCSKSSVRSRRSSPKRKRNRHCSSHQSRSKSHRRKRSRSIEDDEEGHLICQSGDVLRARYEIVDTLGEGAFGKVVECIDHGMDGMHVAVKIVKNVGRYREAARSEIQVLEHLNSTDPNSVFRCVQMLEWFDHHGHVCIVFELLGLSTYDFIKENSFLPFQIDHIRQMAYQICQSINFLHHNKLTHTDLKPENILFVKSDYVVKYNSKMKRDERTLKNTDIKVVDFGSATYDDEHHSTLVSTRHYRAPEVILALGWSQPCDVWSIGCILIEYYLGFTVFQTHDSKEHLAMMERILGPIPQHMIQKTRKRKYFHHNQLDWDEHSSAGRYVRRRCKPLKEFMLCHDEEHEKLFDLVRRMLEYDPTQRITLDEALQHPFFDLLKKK
Experiment: qHTS Assay for Inhibitors of CDC-like Kinase 4 (Kinase-Glo Assay) (AID 1770); further: nearly all actives have a fitted effect of over 65% in size
Conditions: recombinant Clk4, Kinase-Glo ATP depletion luminescence; series mostly up to 66.7 µM
Protocol: NIH Molecular Libraries Probe Production Centers Network [MLPCN] NIH Chemical Genomics Center [NCGC] MLPCN Grant: 1R03MH084827-01 Assay Submitter (PI): Tom Misteli NCGC Assay Overview: Clk4 (Invitrogen, cat# PV3839) was assayed using ATP and the RS repeat peptide (AnaSpec cat # 61722) as substrates. Following the Clk4 reaction, the remaining ATP levels were detected using Promega Kinase-Glo technology wherein the remaining ATP from the kinase reaction is detected using Ultra-Glo luciferase and D-luciferin which generates a bioluminescence signal from the ATP. The positive control for the assay was TG003 (Sigma-Aldrich, cat# 300801-52-9) which has been described as an inhibitor of Clk 4[1].
NCGC Assay Protocol Summary: Two uL/well of substrate-buffer solution (100 uM RS peptide, 1 uM ATP, 25 mM Tris pH7.5, 10 mM MgCl2, 0.5 mM EGTA, 2.5 mM DTT, 0.01% Triton X-100 final concentration) was dispensed into 1536-well, assay plates (Greiner, solid white medium-binding plates) with Aurora Discovery BioRAPTR Flying Reagent Dispenser (FRD; Beckton-Dickenson). Using a Kalypsys pin tool equipped with a 1536-pin tool, 23 nL of compound solution was transferred to the assay plate. One uL/ well Clk4-buffer solution (25 nM Clk4, 25 mM Tris pH 7.5, 10 mM MgCl2, 0.5 mM EGTA, 2.5 mM DTT, 0.01% Triton X-100, final concentrations) was then added using the FRD yielding a total kinase reaction volume of 3 uL/ well. After 4.5 hours of room temperature incubation, 3 uL Kinase-Glo reagent was added for a final assay volume of 6 uL/ well. Luminescence was detected with the ViewLux plate reader (Perkin Elmer, Waltham, MA) after 5 min incubation using a 5 second exposure time and 2x binning.
Potency means the concentration at half of the fitted maximal effect.

SMILES	Potency
COc1ccc2[nH]cc(CCNc3nc(-c4cccc(C#N)c4)nc4ccccc34)c2c1	22.4 µM (active)
CCNc1ncc2nc(-c3ccc(Cl)cc3)c(=O)n(-c3ccc(OC)cc3)c2n1	inactive
COc1ccc(CNc2ncnc3ccc(-c4ccc5c(c4)OCO5)cc23)c(OC)c1	1.41 µM (active)
COc1cccc(Cn2c(=O)c(-c3ccc(F)cc3)nc3cnc(N4CCOCC4)nc32)c1	inactive
COc1ccc(CNc2ccnc(-c3ccccc3OC)n2)c(OC)c1	inactive
Cc1ccccc1-c1ccc2ncnc(NCc3cccs3)c2c1	3.98 µM (active)
Clc1ccccc1-c1cc(NCCN2CCOCC2)ncn1	inactive
Clc1ccccc1-c1ccc2ncnc(NC3CCNCC3)c2c1	25.1 µM (active)
COc1ccc(-c2nc3cnc(N(C)C)nc3n(C3CC3)c2=O)cc1	inactive
FC(F)(F)c1ccccc1-c1cncnc1NCCN1CCOCC1	inactive
CN(C)C(=O)c1ccc(-c2cncnc2N(C)Cc2ccco2)cc1	inactive
COc1cccc(Cn2c(=O)c(C)nc3cnc(Nc4cccc(OC)c4)nc32)c1	inactive
CN(C)c1ccc(-c2cncnc2Nc2ccccc2)cc1	22.4 µM (active)
FC(F)(F)c1ccccc1-c1cncnc1-n1ccnc1	inactive
COc1ccc2[nH]cc(CCNc3ccnc(-c4ccccc4C(F)(F)F)n3)c2c1	inactive
COCCn1c(=O)c(-c2cn(C)c3ccccc23)nc2cnc(OCc3ccccc3)nc21	inactive
Cc1noc(C)c1-c1nccc(NCc2cccs2)n1	22.4 µM (active)
COc1ccc(CNc2nc(-c3ccc(N(C)C)cc3)nc3ccccc23)c(OC)c1	inactive
COc1ccc(CNc2ccnc(-c3ccccc3CN(C)C)n2)c(OC)c1	inactive
CN(C)c1ncc2nc(-c3cc(F)cc(F)c3)c(=O)n(-c3ccccc3)c2n1	inactive

SMILES	Potency
Cc1noc(C)c1-c1nc(NC2CCNCC2)c2ccccc2n1	25.1 µM (active)
COc1ncc2nc(-c3cn(C)c4ccccc34)c(=O)n(-c3ccccc3)c2n1	inactive
COc1ccc(-c2nc3cnc(Nc4cccc(OC)c4)nc3n(Cc3cccs3)c2=O)cc1	inactive
COc1cccc(-c2ccc3ncnc(NCCc4c[nH]c5ccc(OC)cc45)c3c2)c1	5.01 µM (active)
COc1ccc(-n2c(=O)c(-c3cc(F)cc(F)c3)nc3cncnc32)cc1	inactive
CN(C)C(=O)c1ccc(-c2ccc3ncnc(NCc4ccccc4)c3c2)cc1	inactive
N#CCCn1c(=O)c(-c2cccs2)nc2cnc(Nc3ccccc3)nc21	inactive
CN(C)Cc1ccccc1-c1cc(NCc2ccccc2)ncn1	inactive
COCCn1c(=O)c(C)nc2cnc(N3CCOCC3)nc21	inactive
COc1cccc(Nc2ncc3nc(C)c(=O)n(-c4ccccc4)c3n2)c1	10 µM (active)
Cc1noc(C)c1-c1nc(Nc2ccccc2)c2ccccc2n1	inactive
COc1cccc(Cn2c(=O)c(C)nc3cnc(N(C)C)nc32)c1	inactive
COc1ccc(CNc2ncncc2-c2ccccc2C(F)(F)F)c(OC)c1	inactive
N#Cc1cccc(-c2nccc(NCc3cccnc3)n2)c1	14.1 µM (active)
O=c1cnc2cnc(Oc3ccccc3)nc2n1C1CC1	inactive
COc1ccc(-c2nc3cnc(N4CCN(C)CC4)nc3n(C3CC3)c2=O)cc1	inactive
COc1ncc2nc(-c3cn(C)c4ccccc34)c(=O)n(C[C@H]3CCCO3)c2n1	inactive
COc1ccc(CNc2ncnc3ccc(-c4ccoc4)cc23)c(OC)c1	0.708 µM (active)
N#Cc1ccccc1-c1ccc2ncnc(NC3CC3)c2c1	6.31 µM (active)
COc1ncc2nc(-c3cn(C)c4ccccc34)c(=O)n(CCc3ccccc3)c2n1	inactive
